# CDC25B-CDK2 inh – human CDC25B-CDK2/CyclinA binding inhibition; 94,000 compounds, 0.72% hits; HTRF CDC25B-CDK2/CyclinA binding, anti-His/anti-Flag; hits give high values; z-score (test concentration not listed); in the data active means z-score above about 3.2
# TAR Tat displ – HIV-1 TAR-Tat binding disruption; HIV-1 TAR RNA, Tat peptide displacement FRET; hits give high values; z-score (no concentration beside the values); 100,000 compounds, 0.6% hits; active means z-score of 3 or more in at least 2 runs
# An asterisk follows results filed as active; . = no result given; ! = not active in a repeat. In the library only some 0.9% were active in any assay of this set; here they are far more common.
SMILES,CDC25B-CDK2 inh,TAR Tat displ
O=c1cnnc(Nc2ccc3c(c2)OCCO3)[nH]1,-1.29,2.04
CCSc1nc2c(c(=O)[nH]1)C(c1ccc(O)c(O)c1)CC(=O)N2 (stereo not given),13.7*,22*
O=C(CSc1nc2ccccc2c(=O)[nH]1)N1CCc2ccccc21,.,14.4*
CC1=C(c2ccc(F)cc2)S(=O)(=O)N(Cc2ccc(C(=O)NCc3ccc(C)o3)cc2)C1=O,.,0.36
O=C(CSc1nc2ccccc2c(=O)[nH]1)NCc1ccc2c(c1)OCO2,.,13.6*
O=C1ON=C(c2ccccc2)/C1=C/c1ccc2c(c1)OCO2,0.1,.
O=C(OCc1cc(=O)n2ccsc2n1)C1CCCCC1,.,0.74
O=C1C2N=NN(Cc3ccc(Cl)cc3)C2C(=O)N1c1ccc(Cl)cc1 (stereo not given),-1.87,-3.31
COc1ccc(N2CSC3=C(C#N)C(c4ccc(O)c(OC)c4)CC(=O)N3C2)cc1 (stereo not given),4*,-1.64
CCc1ccc2ncc(S(=O)(=O)c3ccccc3)c(N3CCCC3)c2c1,9.11*,-2.49
COc1cc2c(cc1OC)C1=C(C#N)CN(CCc3ccccc3)CN1CC2,2.14,0.19
CCN(CC)S(=O)(=O)N(CC(=O)O)CC(=O)O,.,0.75
O=C1c2c(O)cc(O)cc2OC(c2ccc(O)c(O)c2)C1O (stereo not given),-1.04,.
CCn1cnc2cc(NCc3cccc(Br)c3)ccc21,13.4*,0.37
CSc1cccc(NC(=O)C2CCC(=O)N2S(=O)(=O)c2ccccc2)c1 (stereo not given),.,1.11
Cc1ccc(-c2nc(SCC(=O)Nc3ccc(C)c(C)c3)n3[nH]c(=O)cc3n2)cc1,.,19.1*
O=C1C(=O)N(CC(O)CN2C(=O)C(=O)c3ccccc32)c2ccccc21,2.3,14.6*
CCOC(=O)c1nc(N)c(=O)n(-c2ccc(C)cc2)n1,-7.1,.
COc1ccc(N2COc3cc4c(cc3C2)OCO4)cc1,-4.4,.
CCCCC1(C)OC(=O)C(=Cc2cc3c(cc2[N+](=O)[O-])OCO3)C(=O)O1 (stereo not given),20*,.
Cc1cc(C)c(-c2c(N3CCN(C4CCCCC4)CC3)c(=O)c2=O)cc1C,.,-0.91
O=C(CSc1nc2ccccc2c(=O)[nH]1)Nc1cccc(Cl)c1,.,1.84
N#CC1=C2SCN(Cc3cccnc3)CN2C(=O)CC1c1ccc(F)cc1 (stereo not given),0.53,1.05
CC(C)NC[C@H](O)c1ccc(O)c(O)c1,0.23,.
COc1ccc(N2CSC3=C(C#N)C(c4cccs4)CC(=O)N3C2)cc1 (stereo not given),1.57,-0.62
SMILES,CDC25B-CDK2 inh,TAR Tat displ
CCc1ccc(NC(=O)CSc2nc(-c3ccc4c(c3)OCO4)nc3cc(=O)[nH]n23)cc1,.,7.38
Cc1nc(Nc2ncc3c(n2)CC(c2ccco2)CC3=O)nc2ccccc12 (stereo not given),1.08,3.44
c1ccc(CN2CCn3c(nc4ccccc43)C2)cc1,-1.82,0.68
COc1ccc(-n2ccn(CC(=O)Nc3cc(OC)cc(OC)c3)c2=O)cc1,.,-0.11
CCC12CN3CC(CC)(CN(C1)C3c1cccc(OC)c1O)C2O (stereo not given),0.01,0.4
Cc1cc(-c2ccc(C)c(S(=O)(=O)N3CCN(C4CCCCC4)CC3)c2)n[nH]1,.,1.18
Cc1cc(C)cc(NC(=O)CSc2nc(-c3ccccc3)nc3cc(=O)[nH]n23)c1,.,0.65
COc1cccc(C2Nc3cccc4cccc(c34)N2)c1O,0.43,21.9*
Cc1cccc(C)c1NC(=O)CSC(=O)c1ccc([N+](=O)[O-])cc1,-0.6,.
O=C1CN(Cc2ccccc2)S(=O)(=O)c2ccccc2N1Cc1ccc(Cl)cc1,.,0.78
CCn1c(=O)/c(=C2\Sc3ccccc3N2C)s/c1=C\c1cccc[n+]1C,.,1.01
CCN(c1ccccc1)S(=O)(=O)c1cc(-c2ccc(=O)[nH]n2)cc(C)c1C,.,2.06
c1ccc(-n2nnnc2Oc2cccc(CNCc3cccnc3)c2)cc1,.,21*
COc1cccc(C2CC(=O)N3CN(Cc4ccccc4)CSC3=C2C#N)c1OC (stereo not given),5.55*,-0.36
Cc1ccc(C(=O)CSc2nccn(-c3ccc(Cl)cc3)c2=O)cc1,.,-0.31
CN1C(=O)c2ccccc2Sc2ccc(NC(=O)N3CCC(N4CCCCC4)CC3)cc21,-1.39,-0.57
Cc1nc2sccn2c(=O)c1NC(=O)c1ccco1,.,1.42
Cc1nc(N2CCOCC2)c2c(C(=O)Nc3ccc(F)cc3F)c(C)oc2n1,.,0.64
CCCN(CCC)c1ncnc2c1cnn2-c1ccc(C)cc1,.,0.36
CCn1cc(C(=O)N2CCc3ccccc3C2)c(=O)c2cc(S(=O)(=O)N3CCC(C)CC3)ccc21,14.9*,0.58
CC(C)NC(=O)c1sc(=S)n2c1[nH]c(=O)c1ccc(C(=O)NCCCN3CCCC3=O)cc12,.,8.54*
COC(=O)c1c(SCC(=O)Nc2ccc(F)cc2)[nH]c2ccc(Cl)cc2c1=O,.,16.1*
CC1CCCC(NC(=O)Cn2ncn3nc(-c4cccs4)cc3c2=O)C1C (stereo not given),-3.03,-0.15
Cc1ccc(-n2nnc(-c3nc(-c4ccc(Br)cc4)no3)c2N)c(C)c1,.,-0.33
O=S(=O)(Cc1ccc(F)cc1)c1oc(-c2cccs2)nc1S(=O)(=O)c1ccccc1,-2.07,0.45
SMILES,CDC25B-CDK2 inh,TAR Tat displ
O=c1oc2c(O)c(O)cc3c(=O)oc4c(O)c(O)cc1c4c23,.,30.6*!
CN(Cc1ccccc1)C(=O)CSc1nc(-c2ccccc2)nc2cc(=O)[nH]n12,.,10.3*
O=C(O)c1cc(-c2ccco2)nc2ccccc12,.,23.9*
Cc1ccsc1CCN1CSC2=C(C#N)C(c3ccc(Cl)cc3)CC(=O)N2C1 (stereo not given),3.23*,2.05
Cc1cccc(NC(=O)NC2(C(F)(F)F)Oc3ccccc3O2)n1,-0.53,.
O=C(CSc1nc2c(c(=O)[nH]1)CCCC2)Nc1ccccc1Cl,-1.71,0.06
O=C(Nc1ccc(F)cc1)c1ccc(Cn2nc(N3CCN(c4ccc(F)cc4)CC3)ccc2=O)o1,.,0.64
N#CC1=C2SCN(Cc3ccccc3)CN2C(=O)CC1c1ccc(Br)cc1 (stereo not given),-0.18,-2.34
Fc1ccc(C2Nc3cccc4cccc(c34)N2)cc1,-1.29,12.7*
COc1ccc(-c2csc(-c3nc(-c4ccc(F)cc4)cs3)n2)cc1,.,0.9
COc1ccc(Cl)cc1-n1nnc(-c2nc(-c3cccs3)no2)c1N,.,1.22
Fc1ccccc1-c1noc(N2CCN(c3ncccn3)CC2)n1,.,0.65
CSc1ccc(C2CC(=O)N3CN(c4ccccc4F)CSC3=C2C#N)cc1 (stereo not given),0.14,2.34
O=C(C1=CCN(S(=O)(=O)c2ccc(F)cc2)CC1)N1CCN(c2ccccn2)CC1,-0.96,-8.61
CCOc1ccc(C2c3c(-c4cc(C)ccc4O)n[nH]c3C(=O)N2CCCO)cc1 (stereo not given),-0.7,-0.07
O=C(O)c1cc(-c2ccc(O)c(O)c2)nc2n[nH]c(-c3ccccc3)c12,-0.65,19.2*
CC(C)OCCCNC(=O)c1ccc2c(=O)[nH]c3c(C(=O)NC4CCCC4)sc(=S)n3c2c1,.,2.09
Cc1cc2nc(NC3=NCN(CCCN4CCOCC4)CN3)nc(C)c2cc1C,0.99,0.9
O=C(O)c1cc(-c2cc(C(=O)O)c3ccccc3n2)nc2ccccc12,1.55,1.12
Cc1c2c(=O)n(-c3ccccc3)[nH]c2cc(=O)n1Cc1cccnc1,1.97,1.2
Nc1ccc(N2CCn3c(nc4ccccc43)C2)cc1,13.1*,-1.73
COc1ccc2nc(-n3nc(C)c4c3NC(=O)CC4c3c(C)sc4ccccc34)sc2c1 (stereo not given),.,0.55
O=C(Nc1ccc(Br)cc1F)N1CCOc2ccccc21,.,1.78
N#Cc1ccc(Oc2ccc(C(F)(F)F)cc2NC(=O)C(F)(F)F)cc1,-0.16,.
CC1CCCCN1CCN1C(=O)c2cc3ccccc3n2CC1(C)C(=O)NC1CCCCC1 (stereo not given),.,18*
CSc1ccc(C2CC(=O)N3CN(c4ccccc4C)CSC3=C2C#N)cc1 (stereo not given),14.6*,0.58
O=c1c2c(-c3ccccc3)csc2ncn1CCCn1ccnc1,1.44,1.39
CSc1ccc(CCNC(=O)Nc2ccc3snnc3c2)cc1,0.6,2.09
CCOc1ccc(S(=O)(=O)Nc2cc3c(cc2N2CCOCC2)n(C)c(=O)n3C)cc1,.,1.31

# Screening results from PubChem BioAssay.
